These results are taken from ChEMBL document CHEMBL3988442, “University of Dundee, Small-Polar-MMV Screening Library” (2021).

For some of these results: Entries with a potency or affinity are not part of this list.

Holding throughout (design): scale not given: direction of the effect not stated beside the values
In assay [1] the target is Protein translocase subunit SecA (Escherichia coli (strain K12)) (UniProt P10408). Nature of the assay: Assay to Identify E. coli SecA ATPase Inhibitors. Type of assay: functional. The conditions noted are these: 30 µM.
Assay [2] addresses T1, Ubiquitin-activating enzyme e1, putative (Leishmania donovani (strain BPK282A1)) (UniProt E9BSI1).
T1 sequence (whole entry): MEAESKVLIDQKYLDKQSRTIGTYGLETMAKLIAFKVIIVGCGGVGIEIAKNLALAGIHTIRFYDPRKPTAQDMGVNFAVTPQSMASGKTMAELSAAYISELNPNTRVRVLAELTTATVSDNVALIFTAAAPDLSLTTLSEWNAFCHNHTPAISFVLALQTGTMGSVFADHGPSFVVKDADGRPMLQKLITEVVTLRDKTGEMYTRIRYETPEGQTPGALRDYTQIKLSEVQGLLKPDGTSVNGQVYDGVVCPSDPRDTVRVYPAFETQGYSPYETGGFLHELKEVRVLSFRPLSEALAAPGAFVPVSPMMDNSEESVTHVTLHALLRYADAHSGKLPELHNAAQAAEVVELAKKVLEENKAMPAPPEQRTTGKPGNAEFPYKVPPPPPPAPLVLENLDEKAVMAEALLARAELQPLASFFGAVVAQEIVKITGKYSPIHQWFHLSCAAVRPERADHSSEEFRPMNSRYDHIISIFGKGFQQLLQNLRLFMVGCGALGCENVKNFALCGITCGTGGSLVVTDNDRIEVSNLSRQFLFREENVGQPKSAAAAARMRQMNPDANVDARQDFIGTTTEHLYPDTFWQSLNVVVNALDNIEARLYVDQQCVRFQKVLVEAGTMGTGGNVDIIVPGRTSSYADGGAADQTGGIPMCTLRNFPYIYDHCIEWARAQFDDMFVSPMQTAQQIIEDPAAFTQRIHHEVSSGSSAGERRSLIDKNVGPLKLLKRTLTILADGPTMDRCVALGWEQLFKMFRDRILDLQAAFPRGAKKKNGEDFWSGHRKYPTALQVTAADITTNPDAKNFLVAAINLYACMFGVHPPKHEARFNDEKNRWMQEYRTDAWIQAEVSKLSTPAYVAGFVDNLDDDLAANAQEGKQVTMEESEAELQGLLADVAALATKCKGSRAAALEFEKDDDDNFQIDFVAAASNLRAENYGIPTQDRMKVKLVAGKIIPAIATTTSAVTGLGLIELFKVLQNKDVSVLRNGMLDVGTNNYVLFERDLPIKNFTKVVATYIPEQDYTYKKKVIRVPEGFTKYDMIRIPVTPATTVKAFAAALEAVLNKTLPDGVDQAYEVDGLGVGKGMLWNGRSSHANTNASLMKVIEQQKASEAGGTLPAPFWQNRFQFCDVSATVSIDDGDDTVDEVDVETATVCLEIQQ
Nature of the assay: Leishmania donovani Ubiquitin Activating Enzyme (LdE1). Type of assay: functional. Particulars: 30 µM.

The target in assay [3] is AMP-activated protein kinase, AMPK (Homo sapiens) (UniProt P54646+O43741+P54619+Q9UGJ0+Q9Y478+Q13131+Q9UGI9). Nature of the assay: AMP-dependent Kinase enzyme assay. An in vitro enzyme assay that detects ADP turnover that is directly proportional to AMPK activity. This uses naive AMPK that is activated during the assay with MK-8722. The conditions noted are these: 30 µM. Format: functional.

For assay [4], the target named is Sialic acid-binding Ig-like lectin 9 (Homo sapiens) (UniProt Q9Y336). Kind of assay: Hs-Siglec9 ALPHAscreen SOP 20170721. Particulars: 10 µM.
The next assay deals with Trypanosoma cruzi. Kind of assay: Trypanosoma cruzi phosphomannomutase and mannose-1-phosphate guanylyltransferase assay. The conditions noted are these: 10 µM. Type of assay: functional.
The target in assay [5] is T2, Arginase-2, mitochondrial (Homo sapiens) (UniProt P78540).
T2 sequence (whole entry): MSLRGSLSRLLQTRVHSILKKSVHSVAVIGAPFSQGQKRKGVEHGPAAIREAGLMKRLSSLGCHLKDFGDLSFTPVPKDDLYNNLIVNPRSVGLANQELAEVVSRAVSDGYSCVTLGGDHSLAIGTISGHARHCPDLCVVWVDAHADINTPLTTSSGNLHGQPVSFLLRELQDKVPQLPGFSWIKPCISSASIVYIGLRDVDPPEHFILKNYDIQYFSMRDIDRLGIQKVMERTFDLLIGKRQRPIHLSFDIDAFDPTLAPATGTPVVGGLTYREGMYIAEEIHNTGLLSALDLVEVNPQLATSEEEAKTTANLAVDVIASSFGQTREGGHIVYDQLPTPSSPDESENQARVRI
Nature of the assay: in vitro enzyme assay to detect the production of urea directly proportional to the activity of Arginase II. Note: in the data most compounds retested in dose-response had high values. Particulars: 33.3 µM. Format: functional.

Assay [6] concerns the target T3, Proteasome subunit beta (Trypanosoma cruzi) (UniProt O96673).
T3 sequence (whole entry): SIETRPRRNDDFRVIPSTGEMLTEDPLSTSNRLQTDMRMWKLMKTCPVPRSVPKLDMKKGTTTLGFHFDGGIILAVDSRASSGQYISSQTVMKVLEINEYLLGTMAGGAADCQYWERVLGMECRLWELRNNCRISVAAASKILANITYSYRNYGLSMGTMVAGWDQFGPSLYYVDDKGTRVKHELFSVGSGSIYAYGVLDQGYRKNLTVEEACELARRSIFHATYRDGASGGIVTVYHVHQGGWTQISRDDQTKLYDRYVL
Kind of assay: Trypanosoma cruzi proteasome chymotrypsin-like activity (TcProtChymo) assay. Note: in the data most compounds retested in dose-response had high values. Type of assay: functional. The conditions noted are these: 9.37 µM.

A further assay is filed under the species Homo sapiens. Kind of assay: To identify inhibition of the IFN signalling (Jak-Stat) pathway via expression of an eGFP reporter gene under the control of an IFN-stimulated response element (ISRE) containing MxA promoter. Format: functional. Particulars: 30 µM.
Assay [7] concerns the target T4, Tyrosyl-tRNA synthetase, putative (Trypanosoma cruzi (strain CL Brener)) (UniProt Q4DSP6).
T4 sequence (whole entry): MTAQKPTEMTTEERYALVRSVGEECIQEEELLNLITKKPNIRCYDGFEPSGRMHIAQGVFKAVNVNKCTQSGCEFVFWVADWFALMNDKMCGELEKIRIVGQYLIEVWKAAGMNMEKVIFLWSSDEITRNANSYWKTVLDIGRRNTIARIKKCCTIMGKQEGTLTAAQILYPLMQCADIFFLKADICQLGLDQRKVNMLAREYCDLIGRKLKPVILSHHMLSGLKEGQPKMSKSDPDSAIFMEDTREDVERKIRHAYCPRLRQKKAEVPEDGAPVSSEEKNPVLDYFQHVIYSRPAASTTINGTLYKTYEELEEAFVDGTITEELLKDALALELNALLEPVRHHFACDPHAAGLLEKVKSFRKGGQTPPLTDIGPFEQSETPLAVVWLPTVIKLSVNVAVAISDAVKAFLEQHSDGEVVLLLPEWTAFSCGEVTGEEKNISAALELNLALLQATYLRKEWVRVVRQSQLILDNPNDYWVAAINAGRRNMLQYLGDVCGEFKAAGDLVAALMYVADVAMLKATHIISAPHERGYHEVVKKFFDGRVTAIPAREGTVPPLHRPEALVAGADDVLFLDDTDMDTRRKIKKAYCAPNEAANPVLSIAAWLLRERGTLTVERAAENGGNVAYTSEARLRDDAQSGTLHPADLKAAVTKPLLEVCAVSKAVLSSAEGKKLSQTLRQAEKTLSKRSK
Nature of the assay: Trypanosoma cruzi tyrosyl tRNA synthetase (TcYRS) _High Tyrosine SOP. Note: in the data most compounds retested in dose-response had high values. Type of assay: functional. Particulars: 30 µM.

Assay [8] has as its target T4, Tyrosyl-tRNA synthetase, putative (Trypanosoma cruzi (strain CL Brener)). Kind of assay: Trypanosoma cruzi tyrosyl tRNA synthetase (TcYRS) SOP. Format: functional. Particulars: 30 µM.
For assay [9], the target named is Chromo domain-containing protein 1 (Saccharomyces cerevisiae (strain ATCC 204508 / S288c) (Baker's yeast)) (UniProt P32657). Kind of assay: ScCHD-1 Enzyme Inhibition Assay. Note: in the data most compounds retested in dose-response had high values. Type of assay: functional. The conditions noted are these: 30 µM.
Sequence of Chromo domain-containing protein 1 (Saccharomyces cerevisiae (strain ATCC 204508 / S288c) (Baker's yeast)) (P32657 whole entry, the tested form may be a part): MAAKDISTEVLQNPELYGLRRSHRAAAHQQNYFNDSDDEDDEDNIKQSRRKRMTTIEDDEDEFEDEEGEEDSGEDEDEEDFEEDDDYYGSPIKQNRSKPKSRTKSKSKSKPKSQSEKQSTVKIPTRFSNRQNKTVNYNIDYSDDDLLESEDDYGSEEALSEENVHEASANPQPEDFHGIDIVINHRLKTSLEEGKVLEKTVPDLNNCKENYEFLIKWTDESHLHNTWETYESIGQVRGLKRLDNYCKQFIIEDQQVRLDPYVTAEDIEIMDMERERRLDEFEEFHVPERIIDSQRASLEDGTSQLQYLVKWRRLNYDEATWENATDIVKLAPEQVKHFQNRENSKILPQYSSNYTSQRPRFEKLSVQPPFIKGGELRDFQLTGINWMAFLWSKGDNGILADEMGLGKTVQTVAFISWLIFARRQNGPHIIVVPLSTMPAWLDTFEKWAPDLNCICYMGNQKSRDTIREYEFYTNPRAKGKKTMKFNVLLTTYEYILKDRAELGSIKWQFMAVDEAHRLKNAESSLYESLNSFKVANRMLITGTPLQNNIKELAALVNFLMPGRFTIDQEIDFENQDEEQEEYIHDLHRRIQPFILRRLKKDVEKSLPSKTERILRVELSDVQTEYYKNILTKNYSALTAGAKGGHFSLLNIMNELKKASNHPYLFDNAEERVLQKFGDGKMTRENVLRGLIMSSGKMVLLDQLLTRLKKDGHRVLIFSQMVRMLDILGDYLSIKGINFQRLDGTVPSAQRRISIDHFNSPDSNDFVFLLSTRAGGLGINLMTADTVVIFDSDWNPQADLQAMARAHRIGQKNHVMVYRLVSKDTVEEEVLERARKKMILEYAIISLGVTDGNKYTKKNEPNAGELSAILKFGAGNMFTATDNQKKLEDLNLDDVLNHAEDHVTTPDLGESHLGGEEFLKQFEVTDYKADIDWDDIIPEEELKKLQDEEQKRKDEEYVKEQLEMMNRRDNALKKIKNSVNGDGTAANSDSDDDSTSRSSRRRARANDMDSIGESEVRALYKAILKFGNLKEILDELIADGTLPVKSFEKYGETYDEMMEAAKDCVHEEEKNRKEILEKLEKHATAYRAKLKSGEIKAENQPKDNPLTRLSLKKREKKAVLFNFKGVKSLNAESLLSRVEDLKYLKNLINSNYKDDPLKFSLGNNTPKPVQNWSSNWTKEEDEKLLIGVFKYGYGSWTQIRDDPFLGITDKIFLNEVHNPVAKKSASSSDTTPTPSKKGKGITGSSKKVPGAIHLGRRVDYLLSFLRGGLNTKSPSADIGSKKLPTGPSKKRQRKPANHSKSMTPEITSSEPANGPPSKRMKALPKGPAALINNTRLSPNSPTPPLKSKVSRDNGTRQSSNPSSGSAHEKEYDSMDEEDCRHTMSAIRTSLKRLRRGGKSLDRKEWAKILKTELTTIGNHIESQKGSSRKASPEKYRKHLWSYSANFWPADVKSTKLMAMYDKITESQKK

Sequence of Protein translocase subunit SecA (Escherichia coli (strain K12)) (P10408 whole entry): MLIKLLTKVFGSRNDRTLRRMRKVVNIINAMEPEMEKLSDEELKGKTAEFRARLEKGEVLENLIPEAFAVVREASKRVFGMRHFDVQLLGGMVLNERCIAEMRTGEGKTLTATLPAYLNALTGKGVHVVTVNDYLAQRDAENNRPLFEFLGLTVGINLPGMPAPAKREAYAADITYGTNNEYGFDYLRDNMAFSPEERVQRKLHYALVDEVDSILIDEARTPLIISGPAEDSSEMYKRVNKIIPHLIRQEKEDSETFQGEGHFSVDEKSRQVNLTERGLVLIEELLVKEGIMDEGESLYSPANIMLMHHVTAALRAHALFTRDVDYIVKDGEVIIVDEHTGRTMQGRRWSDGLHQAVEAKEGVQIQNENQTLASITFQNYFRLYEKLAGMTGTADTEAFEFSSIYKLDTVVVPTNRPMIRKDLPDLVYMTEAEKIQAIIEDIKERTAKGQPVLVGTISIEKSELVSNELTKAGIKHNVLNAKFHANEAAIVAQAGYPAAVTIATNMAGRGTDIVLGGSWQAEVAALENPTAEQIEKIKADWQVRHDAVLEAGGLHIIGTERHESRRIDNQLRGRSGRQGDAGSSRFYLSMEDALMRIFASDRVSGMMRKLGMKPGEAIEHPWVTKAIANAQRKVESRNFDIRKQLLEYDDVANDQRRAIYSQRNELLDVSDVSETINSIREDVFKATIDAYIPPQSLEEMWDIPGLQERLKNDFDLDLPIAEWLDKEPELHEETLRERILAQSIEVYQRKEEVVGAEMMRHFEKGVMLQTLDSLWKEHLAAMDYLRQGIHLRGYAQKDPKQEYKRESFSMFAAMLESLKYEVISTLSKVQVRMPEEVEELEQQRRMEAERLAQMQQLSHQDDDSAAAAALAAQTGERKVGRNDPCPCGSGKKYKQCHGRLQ
Sequence of Sialic acid-binding Ig-like lectin 9 (Homo sapiens) (Q9Y336 whole entry): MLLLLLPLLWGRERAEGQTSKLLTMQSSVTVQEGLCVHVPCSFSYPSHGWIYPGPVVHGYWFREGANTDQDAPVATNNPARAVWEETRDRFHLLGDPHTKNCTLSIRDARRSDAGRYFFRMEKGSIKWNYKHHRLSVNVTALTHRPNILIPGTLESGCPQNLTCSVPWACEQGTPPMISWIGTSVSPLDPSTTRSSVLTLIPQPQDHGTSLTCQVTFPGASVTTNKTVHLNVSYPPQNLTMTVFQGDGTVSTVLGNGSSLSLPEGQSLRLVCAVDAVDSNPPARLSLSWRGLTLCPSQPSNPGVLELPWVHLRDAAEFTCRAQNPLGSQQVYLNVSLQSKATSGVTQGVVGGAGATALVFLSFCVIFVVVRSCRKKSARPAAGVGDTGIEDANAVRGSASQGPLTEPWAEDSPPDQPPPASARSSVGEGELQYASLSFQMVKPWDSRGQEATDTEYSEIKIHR

Consider `CCOCC1CN(S(C)(=O)=O)Cc2cnn(C)c21` (stereo unspecified), for which the Percent Effect in [1] is -0.898%; in assay [2], 16%; in assay [3] it was -7.73%; in assay [4], 10.1%; with Trypanosoma cruzi it was 5.79%; in [5] it was -43.9%. The Percent Effect in assay [6] is 10.8%; in the assay listed under Homo sapiens it was -2.61%; in [7] it was 4.17%; in [8], 12.5%; in [9] it was -7.93%.
On to `N#Cc1ccnc(N2CCN(C(=O)NC3CCS(=O)(=O)C3)CC2)c1` (stereo unspecified), for which the Percent Effect was -2.8% in assay [1]; 16.2% in assay [2]; -36.1% in assay [3]; 7.69% in assay [4]; -0.464% in the assay on Trypanosoma cruzi; -0.185% in assay [5]. Moreover, the Percent Effect in [6] is 9.87%; in the assay filed under Homo sapiens, 14.6%; in assay [7], 7.92%; in assay [8], 23.2%; in assay [9], -5.46%.
`Cc1cnn(CCNCC(=O)NCc2ccccc2)c1`: the Percent Effect in assay [1] was -0.968%; in assay [2], 5.26%; in assay [3], -2.33%; in assay [4] it was 11.4%; in the assay on Trypanosoma cruzi, 2.15%; in assay [5] it was -4.68%. Besides, the Percent Effect in assay [6] was 0.0846%; in the assay filed under Homo sapiens, -25%; in assay [7], 6.4%; in assay [8], 6.17%; in assay [9], 4.48%.
For `O=C1OC2(CCN(C3CCCOC3)CC2)CN1CCc1ccccc1` (stereo unspecified), the Percent Effect in assay [1] is -0.187%; in assay [2], 7.79%; in assay [3] it was -6.88%; in assay [4], 5.02%; in the assay on Trypanosoma cruzi, -3.64%; in [5], -11%. The Percent Effect in [6] came to 14%; in the assay filed under Homo sapiens, 15.6%; in [7] it was 3.23%; in assay [8], 6.17%; in assay [9], 0.643%.
Take `CC(=O)N1CCC[C@H]1C(=O)NCCOc1cccc(Cl)c1`: the Percent Effect was -0.692% in assay [1]; 7.79% in assay [2]; -8.32% in assay [3]; -3.36% in [4]; 4.31% in the assay on Trypanosoma cruzi; 4.98% in assay [5]. Moreover, the Percent Effect was 13.7% in [6]; 12.4% in the assay listed under Homo sapiens; 6.8% in assay [7]; 24.4% in assay [8]; -9.94% in [9].
In the case of `CCc1noc(C)c1C(=O)N1CCCC1Cn1cc(C)cn1` (stereo unspecified), the Percent Effect in [1] was -3.44%; in assay [2] it was 15.8%; in assay [3], 8.82%; in assay [4] it was -9.39%; in the assay with Trypanosoma cruzi it was -10.4%; in [5], 0%. Besides, the Percent Effect is 3.64% in assay [6]; -1.17% in the assay listed under Homo sapiens; 2.46% in assay [7]; 1.24% in [8]; -10.2% in [9].
Turning to `CCc1nc(CN(C)CC(c2cccs2)N2CCOCC2)no1` (stereo unspecified), the Percent Effect is -2.58% in assay [1]; 27% in assay [2]; -3.84% in [3]; -3.75% in [4]; 1.76% with Trypanosoma cruzi; -2.4% in [5]. For the same compound, the Percent Effect is 10.6% in assay [6]; 13.9% in the assay listed under Homo sapiens; 6.93% in assay [7]; 23.2% in assay [8]; -7.57% in assay [9].
`COCCN(Cc1ccoc1)C(=O)c1c(F)cccc1Cl`: the Percent Effect in assay [1] was -4.43%; in assay [2], 5.2%; in assay [3] it was 10.7%; in assay [4], 9.59%; in the assay on Trypanosoma cruzi it was -5.62%; in assay [5] it was 5.81%. Moreover, the Percent Effect in assay [6] is 2.44%; in the assay listed under Homo sapiens, -5.55%; in assay [7], 3.17%; in [8], 11.5%; in assay [9], -5.12%.
Consider `CC(C)Oc1cc(N2C[C@@H](C)O[C@@H](C)C2)nc(N)n1`, for which the Percent Effect is -1.28% in assay [1]; 8.11% in [2]; -16.9% in assay [3]; -0.905% in assay [4]; 0% in the assay with Trypanosoma cruzi; -17.1% in [5]. The Percent Effect was 12.8% in assay [6]; 3.78% in the assay listed under Homo sapiens; 10.1% in assay [7]; 12.2% in assay [8]; -1.35% in [9].
On to `CC(C)(C)c1cc(CN2CC[C@@H](NC(=O)c3cccnc3)[C@H](O)C2)n[nH]1`, for which the Percent Effect in assay [1] is -3.5%; in assay [2], 1.39%; in [3] it was -10.7%; in [4], 10.3%; with Trypanosoma cruzi, 4.37%; in [5], 17.7%. Also, the Percent Effect was 6.49% in [6]; 15.6% in the assay filed under Homo sapiens; 3.16% in [7]; 12.8% in assay [8]; -6.81% in assay [9].
`O=C(Cc1ccc2c(c1)OCCO2)N1CCCC(n2ccnc2)C1` (stereo unspecified): the Percent Effect in assay [1] was -8.71%; in assay [2] it was 5.2%; in assay [3] it was -7.38%; in assay [4], -6.56%; with Trypanosoma cruzi, 10.7%; in [5], -3.58%. Besides, the Percent Effect is 4.77% in assay [6]; 2.67% in the assay listed under Homo sapiens; 1.91% in assay [7]; 11.8% in [8]; -24.2% in assay [9].
